Compound activity as filed in PubChem BioAssay.
An excerpt weighted towards active compounds, which were near 2.4% of everything screened.
Pol iota inh = qHTS for Inhibitors of Polymerase Iota | 390,000 tested, 1% active | Potency, µM (highest dose often 115 µM), usual class: inhibitors | Pol iota fluorescent replication assay, 10 min | DNA polymerase iota (Homo sapiens), Q9UNA4
Target sequence (Q9UNA4 whole entry, looked up): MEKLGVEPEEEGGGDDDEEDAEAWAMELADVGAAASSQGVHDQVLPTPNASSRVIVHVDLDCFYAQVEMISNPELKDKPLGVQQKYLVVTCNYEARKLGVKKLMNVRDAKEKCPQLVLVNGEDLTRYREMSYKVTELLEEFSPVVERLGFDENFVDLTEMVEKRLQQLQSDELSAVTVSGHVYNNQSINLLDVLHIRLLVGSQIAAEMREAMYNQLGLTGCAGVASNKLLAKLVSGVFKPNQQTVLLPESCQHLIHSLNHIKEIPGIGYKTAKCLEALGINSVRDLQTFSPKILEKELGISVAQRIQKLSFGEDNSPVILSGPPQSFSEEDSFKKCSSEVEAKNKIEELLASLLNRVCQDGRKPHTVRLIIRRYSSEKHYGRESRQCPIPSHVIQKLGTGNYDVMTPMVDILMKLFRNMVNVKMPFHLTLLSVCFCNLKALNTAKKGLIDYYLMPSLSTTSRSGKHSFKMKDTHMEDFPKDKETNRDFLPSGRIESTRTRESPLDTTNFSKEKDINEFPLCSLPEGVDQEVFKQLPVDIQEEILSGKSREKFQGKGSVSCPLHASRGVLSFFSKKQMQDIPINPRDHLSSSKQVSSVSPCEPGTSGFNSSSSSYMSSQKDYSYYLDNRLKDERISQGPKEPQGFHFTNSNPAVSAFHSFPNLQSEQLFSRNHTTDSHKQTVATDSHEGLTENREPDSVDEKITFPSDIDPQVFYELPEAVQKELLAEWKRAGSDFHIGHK
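Fluorescent replication assay read twice, at 0 min and 10 min after adding 50 nM (final) substrate. Enzyme (10 nM) and compounds were first incubated 15 min at room temperature; enzyme-free buffer wells were negative controls.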
Pol eta inh-1 = qHTS for Inhibitors of Polymerase Eta; recombinant Pol eta, fluorescent DNA replication assay; Potency, µM (titrated, usually from 114 µM), most hits filed as inhibitors; 390,000 tested, 1.2% active; AID 588591, 2011
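Pol eta at 10 nM preincubated with compounds 15 min at room temperature; reaction started with fluorescent substrate (50 nM final) and read kinetically at 0 and 10 min.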
Pol kappa inh-1 = qHTS for Inhibitors of Polymerase Kappa; DNA polymerase kappa (Homo sapiens), Q9UBT6; purified Pol kappa, fluorescent DNA synthesis assay, 10 min; Potency, µM (highest dose often 107 µM), hits mostly inhibitors; 400,000 tested, 0.53% active; AID 588579, 2011
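Readout: fluorescence, taken kinetically at 0 and 10 min. Conditions: 10 nM Pol kappa, 15 min RT compound preincubation, 50 nM substrate final. Controls: enzyme-free buffer wells.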
FEN1 inh = qHTS Assay for the Inhibitors of Human Flap endonuclease 1 (FEN1); P39748; Recombinant FEN1 flap cleavage, fluorescence, 15 min; Potency, µM (doses to about 114 µM), most hits filed as inhibitors; 390,000 tested, 0.35% active; AID 588795, 2011; note: nearly all actives have a fitted effect of over 65% in size
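Enzyme 10 nM, 15 min RT preincubation with compound; start with substrate 50 nM final; reads at 0 and 15 min; qHTS titration, four-parameter Hill fit.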
POLB inh = qHTS Assay for Inhibitors of DNA Polymerase Beta. Pol beta primer extension/strand displacement, fluorescence kinetic. AID 485314, 2010. Potency, µM (series often up to 114 µM), usual class: inhibitors. P06746. 340,000 tested, 1.3% active
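Human Pol beta at 10 nM; strand-displacement substrate 50 nM final. Compound exposure 15 min at room temperature before start, reaction 10 min at room temperature.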
WRN inhibitor = qHTS for Inhibitors of WRN Helicase; Bifunctional 3'-5' exonuclease/ATP-dependent helicase WRN (Homo sapiens), Q14191; WRN helicase unwinding, fluorescent forked duplex, kinetic; Potency, µM (doses to about 114 µM), usual class: inhibitors; 360,000 tested, 0.46% active; note: nearly all actives have a fitted effect of over 55% in size
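Kinetic fluorescence helicase assay: unwinding of a quenched forked DNA duplex (100 nM final) with 2 mM ATP final raises red fluorescence (525/598 nm). Compounds sat 15 min at room temperature with 20 nM WRN beforehand.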
Pol kappa inh-2 = qHTS for Inhibitors of Polymerase Kappa: Confirmatory Assay for Cherry-picked Compounds; 920 tested, 76% active; shares compounds with Pol eta inh-1; AID 720501, 2013; purified Pol-kappa, fluorescent strand-displacement substrate; Potency, µM, actives largely listed as inhibitors
Pol eta inh-2 = qHTS for Inhibitors of Polymerase Eta: Confirmatory Assay for Cherry-picked Compounds; Pol eta primer extension, TAMRA/BHQ fluorescence, 10 min; shares compounds with Pol eta inh-1; Potency, µM, hits mostly inhibitors; AID 720502, 2013; 2,600 tested, 64% active
A number is an active result; – = inactive; ? = inconclusive; · = no result shown; [ ] = dose if it differs, or a comment. Calls come from the whole dose curve; as a rule, active = well fitted curve in the direction sought with a large enough effect; inconclusive = small, poorly fitted or top-dose-only effect, or another doubt; inactive = no such curve, though single readings can be large; an effect the other way counts as inactive or inconclusive.

SMILES | Pol iota inh | Pol eta inh-1 | Pol kappa inh-1 | FEN1 inh | POLB inh | WRN inhibitor | Pol eta inh-2 | others
Nc1[nH]c(=S)nc2nnsc12 | – | · | – | – | · | · | ·
Cc1ccc(S(=O)(=O)/N=C2/NC(=O)/C(=C/c3cc([N+](=O)[O-])ccc3O)S2)cc1 | 28µM | 28µM | ? | ? | – | ? | · | Pol kappa inh-2=?
O=C(O)C1C2C=CC3(O2)C1C(=O)N1c2ccccc2C2OCCC2C13 (stereo not drawn) | ? | 35µM | – | – | 40µM | – | ?
CCN(CC)c1ccc(/C=C(\C#N)C(=O)NCc2ccco2)cc1 | · | · | · | · | – | · | ·
CN(C)c1ccc(/C=C/c2ccc3cc(N)ccc3n2)cc1 | ? | · | – | – | · | · | ·
O=C(NCc1ccccc1)c1ccc2c(=O)[nH]c3c(C(=O)NCC4CCCO4)sc(=S)n3c2c1 (stereo not drawn) | – | ? | – | – | ? | ? | ?
O=C(CN1C(=O)S/C(=C\c2cccn2-c2ccc(C(=O)O)cc2)C1=O)Nc1ccc(F)cc1 | · | · | · | · | · | · | 30
CCN(CC)Cc1c(O)c(Cl)cc2c(C)cc(=O)oc12 | ? | 20µM | 89µM | – | 10µM | –[11.6 µM] | ?
O=C(/C=C/c1ccco1)Nc1cccc(NC(=O)/C=C/c2ccco2)n1 | 35µM | 20µM | – | – | 25µM | –[11.6 µM] | ?
COc1cccc(/C=c2\sc3nc(-c4cccs4)nn3c2=O)c1OC | – | ? | – | – | – | – | ·
CCOc1ccc(-c2ccc(/C=C3/C(=N)N4C(C)=CSC4=NC3=O)o2)c([N+](=O)[O-])c1 | 39.8µM | 14.1µM | ? | – | 35.5µM | ? | ?
COc1cccc(NC(=S)NCCC(c2ccccc2)c2ccccc2)c1 | – | – | – | – | – | – | ·
CCOc1ccc(NC(=S)NC(=O)/C=C/c2ccco2)cc1 | – | – | – | – | – | – | ·
COCCCN(C(=O)c1cc(-c2ccco2)nc2ccccc12)c1c(N)n(Cc2ccccc2)c(=O)[nH]c1=O | 40µM | 25µM | ? | – | · | – | ?
COc1cc(/C=C2/C(=O)NN(c3cccc(Cl)c3)C2=O)cc(OC)c1O | ? | – | – | – | ? | – | ·
COc1ccc2nc(Cl)c(C3CC(c4ccco4)=NN3C(=O)CCCC(=O)O)cc2c1 (stereo not drawn) | 22.4µM | 35.5µM | 28.2µM | – | ? | –[11.6 µM] | 75.7
CCOC(=O)c1ccc(/C=C2/C=C(c3ccccc3)N(c3ccc(Cl)c(C(=O)O)c3)C2=O)cc1 | ? | 20µM | – | – | 31.6µM | 50.1µM | 60.1 | Pol kappa inh-2=?
Cc1ccc(S(=O)(=O)CCC(=O)OCC(=O)Nc2sccc2C#N)cc1 | · | 28µM | · | · | · | – | ?
Cc1ccc(OCC(=O)Nc2ccc(C(=O)OCc3cc(=O)n4c(C)csc4n3)cc2)cc1 | – | – | – | – | – | · | ·
O=[N+]([O-])c1ccc2c(c1)/C(=C/c1ccc(C=S)cc1)C=C2 | – | · | – | – | · | · | ·
Cc1ccc(-c2nc3c(c(SCC(=O)N4CCOCC4)n2)Cc2c(CO)cnc(C)c2O3)cc1 | 79µM | ? | – | – | – | –[11.6 µM] | ?
O=C(Nc1ccncc1)C1C(=O)c2ccccc2N(Cc2ccccc2)C1=O (stereo not drawn) | ? | · | – | – | · | · | ·
O=C(CSc1ccc(-c2ccco2)nn1)N1CCCC1 | – | – | – | – | – | – | ·
CC(=O)OCC1=C(C(=O)O)N2C(=O)C(NC(=O)Cn3nc(C(F)F)c(Cl)c3C)C2SC1 (stereo not drawn) | ? | 20µM | 50.1µM | – | 28.2µM | –[11.6 µM] | 60.1
CC(=O)NS(=O)(=O)c1ccc(NC(=O)c2cc(-c3ccc(C)c(C)c3)nc3ccccc23)cc1 | – | 22µM | – | – | 25µM | ? | 76
SMILES | Pol iota inh | Pol eta inh-1 | Pol kappa inh-1 | FEN1 inh | POLB inh | WRN inhibitor | Pol eta inh-2 | others
O=C(/C=C/c1ccco1)NC(=S)Nc1ccccc1O | ? | – | ? | – | 22.4µM | –[11.6 µM] | ?
COC(=O)c1nc(N2CCN(S(=O)(=O)c3ccc(C)cc3)CC2)c2ccccc2n1 | – | · | – | – | · | · | ·
Cc1cccc(CN2CCN(CC(=O)Nc3c(C)cccc3C)S2(=O)=O)c1 | – | – | – | – | – | · | ·
O=C(/C=C\c1ccco1)NC(=S)Nc1ccccc1O | ? | 22.4µM | ? | – | 56.2µM | ? | ?
O=C(CCCn1c(=O)c2sccc2n(CC(=O)NCc2ccco2)c1=O)NCc1ccco1 | ? | 79.4µM | – | – | – | –[11.6 µM] | ?
CN(CC(=O)Nc1cccc(F)c1)C(=O)CCSc1ccc(F)cc1 | – | – | – | – | · | – | ·
Cc1ccc(N2CC(C(=O)Nc3cccc(C(=O)NC4CC4)c3)CC2=O)cc1 (stereo not drawn) | ? | 35.5µM | – | – | · | – | · | Pol kappa inh-2=?
COC(=O)/C=C/c1ccc2c(c1)S(=O)(=O)N(Cc1ccc(OC)cc1)[C@H]2CC(=O)OC | – | – | – | – | · | – | ·
Cc1ccc(CNC(=O)CSc2nc(=O)n3ccc(C)cc3n2)cc1 | · | 28.2µM | · | · | · | – | ?
CCCN1CCC(=O)N(CCSc2ccc(Br)cc2)CC1 | – | · | – | – | · | · | ·
Cc1cc(C)c(NC(=O)Cn2c(=O)n(CC(=O)NCc3ccccc3Cl)c(=O)c3sccc32)c(C)c1 | – | · | – | – | – | · | ·
COc1cc2nc(N3CCCN(C)CC3)nc(N(C)C)c2cc1OC | ? | · | – | ? | · | · | ·
